Assay [1] can be described thus: signal quenchers or enhancers, Cy5 substrate/SSB – biochemical, NIH Clinical Collection, E. coli SSB, artefact control for HCV NS3 helicase inhibitor project (AID 743268). The following applies: Cy5-oligo bound E. coli SSB, fluorescence interference.
The test system of assay [2] is Hepatitis C virus NS3 helicase. In words: blockers of NS3h binding to DNA – biochemical, fluorescence polarization, NIH Clinical Collection, primary screen (AID 743270). The following applies: NS3 helicase binding to Cy5-dT15 DNA, stronger effect = higher value, concentration not given here. (In fluorescence polarisation assays a small probe gives low polarisation when free and higher when bound to something large.)

Assay [3] concerns the target Single-stranded DNA-binding protein (Escherichia coli (strain K12)) (UniProt P0AGE0). In words: SSB-ssDNA binding inhibitors – biochemical, fluorescence polarization, NIH Clinical Collection, counter-screen for HCV NS3 helicase inhibitor project (AID 743271; in the data active means inhibition above about 28%). The following applies: E. coli SSB-DNA binding, stronger effect = higher value, concentration not given here.
A short description of assay [4]: compounds distorting NS3 helicase fluorescence signal – biochemical, NIH Clinical Collection, artefact control for HCV NS3 helicase inhibitor project (AID 743272).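 Further: HCV NS3 helicase with a Cy5 labelled single stranded DNA probe.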 The following applies: fluorescence interference counterscreen, HCV NS3 helicase assay; stronger effect = lower value. A general note: The purpose of a counterscreen is to sort out artefacts and off-target activity.

Assay [5] in a line: viability loss in pontine glioma line – cell-based, SU-DIPG-XVII, MIPE5.0, CellTiter-Glo, qHTS, dose response (AID 1347060; cut-off not given, nearly all actives have AC50 up to about 26 µM;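 on AC50: cells exposed to compound for 48 hours before viability readout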). To be noted: CellTiter-Glo ATP luminescence. Background: ATP-based viability assays read luminescence as a measure of living cells.
Assay [6] can be described thus: viability loss in pontine glioma line – cell-based, SU-DIPG-XIII, MIPE4.0, CellTiter-Glo, qHTS, dose response (AID 1347061; cut-off not given, nearly all actives have AC50 up to about 37 µM;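 further: cells exposed to compound for 48 hours before readout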). The following applies: CellTiter-Glo ATP luminescence.
Assay [7] can be described thus: viability loss in pontine glioma line – cell-based, JHH-DIPG-1, MIPE4.0, CellTiter-Glo, qHTS, dose response (AID 1347062; cut-off not given, nearly all actives have AC50 up to about 27 µM;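 on AC50: cells exposed to compound for two days before readout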). The following applies: JHH-DIPG-1 viability, CellTiter-Glo ATP luminescence.
A short description of assay [8]: viability loss in pontine glioma line – cell-based, SU-DIPG-IV, MIPE4.0, CellTiter-Glo, qHTS, dose response (AID 1347063; cut-off not given, nearly all actives have AC50 up to about 30 µM;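 further: compound exposure lasted 48 hours before the viability readout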). To be noted: CellTiter-Glo ATP luminescence.
Assay [9] is described as follows: growth inhibition of DIPG cells – cell-based, MIPE4.0 library, CellTiter-Glo luminescence, qHTS (AID 1347066; cut-off not given, nearly all actives have AC50 up to about 30 µM;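 further: cells exposed to compound for 48 hours before readout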). To be noted: SU-DIPG-VI viability, CellTiter-Glo ATP luminescence.
Assay [10] can be described thus: JHH-DIPG-1 glioma cell viability, MIPE5.0 library, CellTiter-Glo luminescence, qHTS (AID 1347067; cut-off not given, nearly all actives have AC50 up to about 26 µM;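 further: cells exposed to compound for 48 hours before readout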). The following applies: JHH-DIPG-1 glioma viability, CellTiter-Glo ATP luminescence.
Assay [11] can be described thus: growth inhibition of DIPG cells – cell-based, MIPE5.0 library, qHTS (AID 1347068; cut-off not given, nearly all actives have IC50 up to about 30 µM;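 on IC50: cells exposed to compound for 48 hours before viability readout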). The following applies: SU-DIPG-XXV viability.
Assay [12] in a line: growth inhibition, single agent or in combination, cell-based, chromothripsis tumors, cisplatin or BGB combos (AID 1671449; in the data active means inhibition above about 80%;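 further: cells exposed for 96 hours; 0% = vehicle DMSO and 100% = killing by high DMSO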). To be noted: LFS_MB_P medulloblastoma cells.
A short description of assay [13]: growth inhibition, single agent and combos, cell-based, chromothripsis tumors, cisplatin or BGB combos (AID 1671450; in the data active means inhibition above about 80%;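 further: cells exposed to compound for four days; 0% = vehicle DMSO and 100% = cell killing by high DMSO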). The following applies: HDN33 neuroblastoma cells, stronger effect = higher value.
The nature of assay [14]: growth inhibition, single agents and combos, ICB984, cell-based, cisplatin or BGB combos, synergistic combos for chromothripsis tumors (AID 1671451).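 Further: cells exposed for 96 hours before readout; 0% = vehicle DMSO and 100% = killing by high DMSO.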 The following applies: ICB984 medulloblastoma cells, drug combinations, stronger effect = higher value.
Assay [15] in a line: growth inhibition, single agents and combos, HTB85, cell-based, BGB or cisplatin IC20 combos, synergistic combos for chromothripsis tumors (AID 1671453; in the data active means inhibition above about 80%;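 further: cells exposed for 96 hours before readout; 0% = vehicle DMSO and 100% = high DMSO killing control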). To be noted: HTB85 osteosarcoma cells, drug combinations, stronger effect = higher value.
The test system of another assay is F380Y/beta4. In words: BK channel mutant inhibitors and activators – cell-based, U2OS BacMam, thallium flux, beta subunits, selectivity assay, profiling panel (AID 1259406;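 active means thallium flux through the channel raised or lowered by more than 3 SD from vehicle-only wells, actives on both sides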;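 further: initial slope of Thallos dye fluorescence rise after thallium is added; log ratio against the mean of 0.3% DMSO vehicle wells on the same plate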). To be noted: U2OS BacMam BK variants, at 30 µM.
Assay [16] deals with Calcium-activated potassium channel subunit alpha-1 (Homo sapiens) + Leucine-rich repeat-containing protein 26 (Homo sapiens) (UniProt Q12791+Q2I0M4). The assay is described as above. To be noted: U2OS BacMam BK variants, F380Y/Slo1WT/gamma1, at 30 µM.
Calcium-activated potassium channel subunit alpha-1 (Homo sapiens) + Leucine-rich repeat-containing protein 26 (Homo sapiens), sequence (Q2I0M4 whole entry, looked up, one chain of several): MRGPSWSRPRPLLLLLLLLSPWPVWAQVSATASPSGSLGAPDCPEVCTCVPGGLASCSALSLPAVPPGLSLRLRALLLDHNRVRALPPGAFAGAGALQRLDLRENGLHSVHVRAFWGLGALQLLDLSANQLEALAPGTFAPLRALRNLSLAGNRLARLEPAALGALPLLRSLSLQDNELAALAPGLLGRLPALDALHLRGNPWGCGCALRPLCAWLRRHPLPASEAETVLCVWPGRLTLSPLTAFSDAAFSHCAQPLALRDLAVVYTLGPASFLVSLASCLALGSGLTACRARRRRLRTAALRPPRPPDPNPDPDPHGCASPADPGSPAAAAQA
In the next assay the test system is R275C/beta4. Described as above. To be noted: U2OS BacMam BK variants, at 30 µM.
Assay [17] concerns Neuropilin-2 / VEGF-C interaction (human). As to the kind of experiment: small molecules blocking Neuropilin-2/VEGF-C interaction – biochemical, microplate binding format, z-score (AID 743281). The following applies: microplate NRP2/VEGF-C binding assay; stronger effect = lower value.
Assay [18] relates to Aerobactin synthetase IucA (Klebsiella pneumoniae). In words: inhibition of K. pneumoniae IucA enzyme – biochemical, Tocris library, absorbance (AID 1345561).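 Further: 100% = enzyme without compound and 0% = no enzyme.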 To be noted: purified IucA enzyme assay, absorbance (OD) read-out; stronger effect = lower value;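 tested at 8 µM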.
Setting [19] is: at 0.5 µM, stronger effect = higher value.
The mark [20] stands for this setting: measured here: combination with BGB IC20, at 0.005 µM.
[21] abbreviates: measured here: combination with BGB IC40, at 0.005 µM.
Setting [22] is: measured here: combination with BGB IC40, at 0.05 µM.
[23] abbreviates: measured here: combination with cisplatin, at 0.5 µM, stronger effect = higher value.
Setting [24] is: measured here: combination with cisplatin, at 5 µM, stronger effect = higher value.
Where [25] appears, read: measured here: with BGB IC20 combination, at 0.5 µM.
Setting [26] is: measured here: with cisplatin IC20 combination, at 0.5 µM.
[27] abbreviates: measured here: 5 uM single agent, at 5 µM.
[28] abbreviates: measured here: with BGB IC20, at 0.5 µM.
The mark [29] stands for this setting: measured here: with BGB IC20, at 5 µM.
The mark [30] stands for this setting: measured here: with cisplatin IC20, at 0.5 µM.
[31] abbreviates: measured here: with cisplatin IC20, at 5 µM.

“And” between values parts separate entries of the source, which are not always exact repeats. Equal values may be shown once. Inconclusive results are not listed. The source made the active and inactive calls. Unless noted, how the calls were made is not given here.

For orientation: inhibition means the drop in the measured response relative to a control, in per cent. `O=P1(N(CCCl)CCCl)NCCCO1` (centres undefined): the results for the fluorescence ratio in [1] and in assay [4] were 1.07 (inactive) and 0.99 (inactive), respectively. In addition, the inhibition in assay [2] was -4.09% (inactive); in assay [3], 1.05% (inactive); in assay [12] (setting [19]), -6.53% (inactive) and -7.84% (inactive); in [12] (setting [20]), 2.32% and -13.2%; in assay [12] (setting [21]), -6.39% and -22.4%; in assay [12] (setting [22]), -5.95% and 13%. Also, the inhibition in assay [12] (setting [23]) is -9.48% and -17.9%; in assay [12] (setting [24]) it was -25.8% and -37.1%; in assay [13] (BGB combo, at 5 µM) it was -38.1% and 11.3%; in assay [13] (at 0.5 µM) it was -28.6% (inactive) and -1.03% (inactive); in assay [13] (cisplatin combo, at 5 µM), -13.9% and -0.927%; in assay [13] (setting [25]) it was -28.4% and 3.51%. For the same compound, the inhibition is -36.3% and 6% in [13] (setting [26]); -28.1% and -8.82% in [13] (single agent, at 5 µM); -3.81% and -12.8% in [14] (BGB IC20 combo, at 0.005 µM); -4.33% and -15% in assay [14] (BGB IC40 combo, at 0.005 µM); -3.91% and -28.7% in assay [14] (BGB IC40 combo, at 0.05 µM); -31.6% (inactive) and -25.4% (inactive) in assay [14] (at 0.5 µM). In addition, the inhibition in [14] (cisplatin combo, at 0.05 µM) was -7.65% and -28.7%; in [14] (cisplatin combo, at 0.5 µM), -40.7% and -25.4%; in [14] (cisplatin combo, at 5 µM), -21.7% and -28.6%; in [14] (setting [27]), 6.31% and -15%; in [15] (at 0.5 µM), -15.6% (inactive) and -16.2% (inactive); in [15] (setting [28]), -17.1% and -31%. The inhibition is -9.3% and -18.7% in assay [15] (setting [29]); -29.3% and -21% in [15] (setting [30]); -39.9% and -19.6% in assay [15] (setting [31]); 0.113% and -3.32% in [15] (single agent, at 5 µM). For the same compound, the result in assay [5], in assay [6], in [7], in [8], in assay [9] and in assay [10] was inactive. Also, in assay [11], the call was inactive. Further, the log fold change Tl+ flux with F380Y/beta4 was -0.0197 (inactive); in assay [16], 0.0114 (inactive); with R275C/beta4, 0.0832 (inactive).

On to `COC(=O)C1=CCCN(C)C1`, for which the call in [8] and in assay [9] was inactive.

Take `CCCC(C)(COC(N)=O)COC(=O)NC(C)C` (centres undefined): the fluorescence ratio was 1.01 (inactive) in assay [1] and 0.93 (inactive) in [4]. In addition, the inhibition in assay [2] was -6.82% (inactive); in assay [3] it was -2% (inactive). Moreover, the result in [6] and in assay [9] was inactive. In addition, the log fold change Tl+ flux in the assay on F380Y/beta4 was 0.0106 (inactive); in assay [16], 0.00552 (inactive); in the assay with R275C/beta4, 0.0318 (inactive).

On to `CC(C)N(CCC(C(N)=O)(c1ccccc1)c1ccccn1)C(C)C` (centres undefined), for which the fluorescence ratio in assay [1] was 0.1 (active); in assay [4], 1.04 (inactive). In addition, the inhibition in assay [2] is -3.18% (inactive); in assay [3], -3.53% (inactive). In addition, the log fold change Tl+ flux in the assay on F380Y/beta4 is 0.017 (inactive); in [16], 0.0168 (inactive); in the assay on R275C/beta4 it was -0.0304 (inactive).

One may read the AC50 as the concentration at which the activity in the assay is half-maximal. For orientation: IC50 means the point on the concentration scale where inhibition reaches its midpoint. Turning to `C[C@@H]1C[C@@H]([C@H](O)CC2CC(=O)NC(=O)C2)C(=O)[C@@H](C)C1`, the AC50 in [5] was 934 nM (active); in assay [7] it was 743 nM (active); in assay [8], 469 nM (active). Moreover, the outcome in assay [9] was inactive. For the same compound, in [11], the IC50 was 934 nM (active).

As to `Clc1ccc(CO/N=C(\Cn2ccnc2)c2ccc(Cl)cc2Cl)c(Cl)c1`, the result in assay [17] was inactive.

For the compound `O=C(O)CCCc1ccc(N(CCCl)CCCl)cc1`, the fluorescence ratio was 1.06 (inactive) in [1] and 1.01 (inactive) in assay [4]. Further, the inhibition in assay [2] is -5% (inactive); in assay [3], -4.29% (inactive); in assay [12] (setting [19]), -42.9% (inactive); in [12] (setting [20]), -28.5%; in assay [12] (setting [21]) it was -27.3%; in [12] (setting [22]) it was -24.4%. Moreover, the inhibition in [12] (setting [23]) was -49.6%; in assay [12] (setting [24]), -22.6%; in assay [13] (BGB combo, at 5 µM), -4.28%; in assay [13] (at 0.5 µM), -4.71% (inactive); in [13] (cisplatin combo, at 5 µM) it was -10.3%; in [13] (setting [25]), -8.37%. The inhibition in assay [13] (setting [26]) was 15.9%; in [13] (single agent, at 5 µM), -10.9%; in [14] (BGB IC20 combo, at 0.005 µM), -3.85%; in assay [14] (BGB IC40 combo, at 0.005 µM) it was -23.1%; in assay [14] (BGB IC40 combo, at 0.05 µM), -2.9%; in assay [14] (at 0.5 µM), -29% (inactive). The inhibition in assay [14] (cisplatin combo, at 0.05 µM) is -2.9%; in assay [14] (cisplatin combo, at 0.5 µM) it was -34.6%; in [14] (cisplatin combo, at 5 µM) it was -18.5%; in [14] (setting [27]) it was -8.66%; in assay [15] (at 0.5 µM) it was -18.7% (inactive); in [15] (setting [28]), -46.7%. Moreover, the inhibition is -21.9% in assay [15] (setting [29]); -11% in assay [15] (setting [30]); -8.05% in assay [15] (setting [31]); -6.46% in assay [15] (single agent, at 5 µM). Also, the concentration at half-maximal activity (AC50) in assay [5] was 934 nM (active); in assay [10], 16600 nM (active). Further, the call in assay [6], in assay [8], in assay [9] and in assay [11] was inactive. Further, the values for the log fold change Tl+ flux (with F380Y/beta4; in [16]; in the assay on R275C/beta4) were -0.0475 (inactive), -0.00393 (inactive) and -0.00696 (inactive), respectively.

`C=C(C)[C@H]1Cc2c(ccc3c2O[C@@H]2COc4cc(OC)c(OC)cc4[C@@H]2C3=O)O1`: the figures for the half-maximal activity concentration (AC50) in assay [5] and in assay [10] were 1320 nM (active) and 1480 nM (active), respectively. In addition, the result in assay [6] was inactive.

What is called remaining activity is the signal under treatment as a percentage of the control signal. For `CN1C(=O)CCS(=O)(=O)C1c1ccc(Cl)cc1` (centres undefined), in assay [18], the remaining activity is 97.1% (inactive). In addition, the compound was classed as inactive in [5], in assay [6], in assay [7], in assay [8], in assay [9] and in assay [10]. For the same compound, the compound was classed as inactive in [11].

Values taken from PubChem BioAssay.
